Bioassay records as filed in PubChem BioAssay.
Shown are actives, neighbours in structure and some others; about 12% of the full set was active somewhere.
BAZ2B inh: BAZ2B (human) inhibition; Potency, µM (titrated, usually from 114 µM), for the others: at the top dose activity change, negative = inhibition, actives largely listed as inhibitors; AlphaScreen BAZ2B-H3K14Ac peptide displacement; actives 4.4% (n = 360,000); Q9UIF8; also: % is scaled to controls: 0 for no effect and ±100 for the full control effect; nearly all actives have a fitted effect of over 60% in size
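Multi-concentration screen (max 110 uM) measuring displacement of acetylated histone H3 peptide from BAZ2B by AlphaScreen, using 50 nM protein, 50 nM peptide and 10 ug/mL streptavidin donor plus Ni-chelate acceptor beads.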
Sfp PPTase inh: Sfp phosphopantetheinyl transferase inhibition; Q9F4F7; Biochemical Sfp PPTase activity, qHTS; Potency, µM, without a hit: largest response in the series, negative = inhibition, hits mostly inhibitors; actives 3.5% (n = 310,000);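 also: the enzyme is Sfp with the accession as filed and its product quenches rhodamine fluorescence; 0% = enzyme reaction without inhibitor and -100% = no enzyme wells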
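With Hepes-Na pH 7.6 buffer containing 10 mM MgCl2, Sfp (15 nM) modified BHQ-2-YbbR (12.5 uM) using rhodamine-CoA (5 uM). Two reads 30 minutes apart at 525/598 nm yielded each well's rate.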
L3MBTL1 block: blocks human L3MBTL1; Q9Y468; AlphaScreen L3MBTL1–H3K9me1 peptide binding; Potency, µM (titrated, usually from 57.1 µM), inactives show at the highest dose activity, negative = inhibition, usual class: inhibitors; actives 0.66% (n = 230,000); also: % is scaled to controls: 0 for no effect and ±100 for the full control effect; nearly all actives have a fitted effect of over 60% in size
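First, the protein-peptide complex forms for 30 min at room temperature (L3MBTL1 50 nM, biotinylated H3K9me1 peptide 75 nM). Next, compounds are pin-transferred and incubated 30 min. Finally, AlphaScreen beads are added and read after 30 min.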
JMJD2A Tudor inh: JMJD2A Tudor domain (human) inhibition. O75164. AlphaScreen JMJD2A-Tudor / H3K4me3 peptide binding. Potency, µM (titrated, usually from 114 µM), inactives show at the top dose activity change, negative = inhibition, actives largely listed as inhibitors. actives 4.4% (n = 390,000); also: % is scaled to controls: 0 for no effect and ±100 for the full control effect; nearly all actives have a fitted effect of over 50% in size
G9a block: inhibitors of human histone lysine methyltransferase G9a. AID 504332. actives 8.8% (n = 350,000). Potency, µM (titrated, usually from 102 µM), for inactives: at the highest dose activity, negative = inhibition, most hits filed as inhibitors. G9a H3K9 monomethylation, AlphaScreen, 2 h. Q96KQ7; also: % is scaled to controls: 0 for no effect and ±100 for the full control effect; nearly all actives have a fitted effect of over 75% in size
Target sequence (Q96KQ7 913-1193 limits assumed): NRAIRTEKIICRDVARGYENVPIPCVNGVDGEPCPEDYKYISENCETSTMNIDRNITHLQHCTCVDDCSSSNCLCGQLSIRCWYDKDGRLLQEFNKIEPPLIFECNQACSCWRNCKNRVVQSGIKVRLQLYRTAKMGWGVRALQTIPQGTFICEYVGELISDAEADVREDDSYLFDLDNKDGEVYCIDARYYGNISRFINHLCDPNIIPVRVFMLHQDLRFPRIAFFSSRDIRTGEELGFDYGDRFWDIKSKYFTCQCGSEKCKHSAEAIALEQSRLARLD
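G9a (20 nM) preincubated 15 min RT with compounds, then 500 nM biotinylated H3K9 peptide and 20 uM SAM added; 2 h RT reaction. Monomethyl-H3K9 product detected by AlphaScreen with anti-H3K9me1 antibody, streptavidin donor and anti-rabbit IgG acceptor beads.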
HP1b chromo inh: HP1-beta chromodomain-methylated histone interaction inhibition | P83916 | AlphaScreen HP1-beta / biotin-H3K9me3 peptide binding | Potency, µM (titrated, usually from 114 µM), for the others: at the top dose activity change, negative = inhibition, usual class: inhibitors | actives 0.56% (n = 390,000) | AID 540317; also: nearly all actives have a fitted effect of over 70% in size
Target sequence (P83916 whole entry, looked up): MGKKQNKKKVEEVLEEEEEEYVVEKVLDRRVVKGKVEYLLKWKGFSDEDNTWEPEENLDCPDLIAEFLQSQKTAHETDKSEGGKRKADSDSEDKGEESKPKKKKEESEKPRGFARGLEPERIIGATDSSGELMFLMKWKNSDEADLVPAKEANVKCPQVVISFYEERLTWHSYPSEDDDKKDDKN
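Compound inhibition of the preformed complex between 50 nM HP1-beta and 50 nM biotinylated H3K9me3 peptide was read by AlphaScreen. Buffer was PBS pH 7.4 with 0.01% Tween-20. Incubations ran 30 min at room temperature, with 10 ug/mL donor/acceptor beads.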
Numbers without * were called inactive; ? = inconclusive; . = no result shown; [ ] = dose if it differs, or a comment. Calls follow the shape of the dose curve; as a rule, active = well fitted curve in the direction sought with a large enough effect; inconclusive = small, poorly fitted or top-dose-only effect, or another doubt; inactive = no such curve, though single readings can be large; an effect the other way counts as inactive or inconclusive. Potency is read from the fitted curve at half-maximal effect.

SMILES	BAZ2B inh	Sfp PPTase inh	L3MBTL1 block	JMJD2A Tudor inh	G9a block	HP1b chromo inh
CCOc1ccccc1N1CCN(CC(=O)NC(=O)NCc2ccco2)CC1	-29%	7%	-10%	-15%	-7%	16%
COCCNC(=S)N/N=C(\C)c1ccc(O)cc1	-13%	-4%	5%	-5%	56%[59 µM]	37%
Cc1cccc(C)c1NC(=O)CCCn1c(=O)c2cccn2c2ccccc21	-20%	.	.	-18%	-30%[59 µM]	28%
COc1ccc(CNC[C@@H](CCCCN(C)Cc2ccc(OC)cc2)N2C[C@H](c3ccccc3)N(CCc3ccc(Cl)c(Cl)c3)C(=O)C2=O)cc1	?	28µM*	-27%	40µM*	?	-9%
CC(=O)c1ccc(-c2ccc(C(=O)NCC3CCCO3)o2)cc1 (centres undefined)	4%	.	2%	-15%	79µM*	34%
COCCN(C(=O)CSc1nnc(-c2ccc(C(C)(C)C)cc2)n1N)c1c(N)n(CC(C)C)c(=O)[nH]c1=O	5%	.	1%	-4%	40µM*	40%
CCC(C)NCCOCCOc1cc(C)c(Cl)c(C)c1 (centres undefined)	79µM*	16%	6%	4µM*	?	?
O=C(c1ccco1)N1CCN(C(c2ccccc2)c2nnnn2Cc2cccs2)CC1 (centres undefined)	?	79µM*	-5%	-27%	?	9%
S=C(c1ccc(OCc2ccccc2)cc1)N1CCCC1	-34%	7%	-12%	-1%	15%	32%
COc1ccccc1NC(=O)c1c(NCc2ccc(C)o2)sc2c1CCC(C)C2 (centres undefined)	-33%	.	.	?	8.9µM*	-5%
Cc1cc(C)n2c(Br)c(CSc3nc4ccccc4o3)nc2n1	-4%	50µM*	-2%	?	?	30%
O=c1cc(CO)oc(C(Nc2ccccn2)c2ccc(C(F)(F)F)cc2)c1O (centres undefined)	-7%	?	2%	-17%	1.6µM*	-17%
CC(C)(C)c1ccc(-c2nnc3sc(-c4ccncc4)nn23)cc1	11%	-26%	0%	-20%	2.5µM*	-20%
Cc1ccsc1/C=C1\SC(=S)N(CC2CCCO2)C1=O (centres undefined)	10µM*	9%	?	10µM*	5µM*	45µM*
COc1cccc(-c2sc3ccccc3c2-c2ccc(OCCN(C)C)cc2)c1	.	.	-12%	45µM*	.	?
Cc1ccc(C(c2nnnn2CC2CCCO2)N2CCN(C)CC2)cc1 (centres undefined)	5%	8%	2%	10%	.	22%
Cc1cnc(CNc2cc(-c3ccc(C(=O)N(C)C)cc3)ncn2)cn1	.	-13%	.	.	12%[0.501 µM]	.
COC(=O)[C@@H]1CC[C@H](C)[C@@H](c2ccc(C)cc2)N1C(=O)c1ccc(/C=N\OC[C@@H](O)[C@H]2O[C@H]3OC(C)(C)O[C@H]3[C@@H]2O)cc1	.	-2%	.	.	.	.
CCN(CC)C(=O)CSC1=N/C(=C/c2ccco2)C(=O)N1c1ccc(OC)c(Cl)c1	?	?	-7%	-26%	25µM*	6%
COc1cccc(C2CC(=O)Nc3c2c(=O)[nH]c2ncnn32)c1 (centres undefined)	-4%	2%	.	35µM*	1%	25%
Cc1ccccc1-n1c(SCC(=O)N2CCN(c3ccccc3)CC2)nnc1-c1ccncc1	12%	-9%	4%	-22%	45µM*	20%
OC[C@@H](O)C(O)[C@H](O)[C@@H](O)CO (some centres undefined)	.	-2%	.	.	.	.
CCNC(=O)Nc1nc2ccccc2s1	-4%	-1%	.	-2%	-5%	31%
CCOc1ccc(NC(=O)Cn2nc(Cc3cccnc3)c3ccccc3c2=O)cc1	-25%	.	.	-15%	-1%[59 µM]	42%
CC(C)(C)C(=O)Nc1nnc(Cc2ccccc2)s1	5%	13%	6%	-4%	20%[59 µM]	15%
SMILES	BAZ2B inh	Sfp PPTase inh	L3MBTL1 block	JMJD2A Tudor inh	G9a block	HP1b chromo inh
CC(=O)/C=C/c1ccc(C)o1	-5%	40µM*	.	4%	?	11%
COc1cc(OC)c(OC)cc1/C=C/c1nc2cc3ccccc3cc2c(=O)n1-c1ccccc1Br	-38%	.	.	?	?	12%
CCOC(=O)Cc1c(C)nc2c(-c3ccc(Cl)cc3)c(C)[nH]n2c1=O	8%	-2%	11%	-18%	50µM*	37%
COc1ccc(-n2c(COc3cccc(C)c3)nnc2SCC(=O)O)cc1	2%	17%	7%	-16%	-4%	32%
COc1ccc(-n2nnnc2SCC(=O)N2CCOCC2)cc1	-4%	31%	7%	-12%	-1%[59 µM]	5%
COC(=O)COc1ccc(Oc2nc(NC(C)(C)C)nc(N(C)C)n2)nn1	2%	.	.	-18%	6%[59 µM]	4%
COc1ccc(C(=O)N2c3ccccc3C=CC2C#N)cc1 (centres undefined)	-7%	3%	2%	-18%	-1%[59 µM]	8%
O=C(Nc1ccc2nn(-c3ccccc3)nc2c1)c1ccc(-c2cccc(Cl)c2)o1	-15%	.	.	-22%	14µM*	84%
CCOC(=O)/C=C1\CC(C(=O)OCC)Oc2ccccc21 (centres undefined)	.	4%	5%	9%	62%	44%
NCCCC[C@@H]1NC(=O)c2cc([N+](=O)[O-])cc(F)c2NCCCC[C@@H](C(N)=O)NC(=O)CNC1=O	0%	4%	8%	-24%	-22%	37%
CCC(C)NC(=O)C1c2ccccc2C(=O)N(c2ccc(OC)cc2)C1c1ccc(OC)cc1 (centres undefined)	3%	19%	.	20µM*	2%[59 µM]	-9%
Cc1onc(-c2ccccc2)c1C(=O)NC(=S)NNC(=O)c1ccncc1	2%	-1%	7%	-13%	4%[59 µM]	5%
O=C(CCCCCC(=O)N(CCO)CCO)N(CCO)CCO	-2%	17%	-4%	-12%[11.4 µM]	40µM*	32%
CCOC(=O)c1ccc(NS(=O)(=O)c2cc3c(cc2C)NC(=O)CO3)cc1	-17%	1%	.	?	50µM*	4%
O=C(O)c1cc(N/N=C/c2ccc(OCc3ccccc3)cc2)ccc1Cl	?	-7%	?	-20%	22µM*	17%
